According to PubChem BioAssay (EPA / NIEHS):
Values joined by “and” are separate entries in the source; they are usually repeats but may differ in a detail not shown here. Identical values can stand only once. Inconclusive results are not listed. More than one record can exist for a structure, and the calls need not agree. Active and inactive are the calls of the source. Rule for the calls, unless noted: active = hit-call score of the fitted dose curve at least 0.9, where 1 is the maximum; inactive = score below 0.9.

Experiments:
[1] = molecular target: Glucocorticoid receptor (Homo sapiens) (UniProt P04150); assay: ATG_GR_TRANS: Attagene TRANS-FACTORIAL HepG2 Assay for human Glucocorticoid Receptor (GR) (AID 2282978; active = hit-call score of the fitted dose curve at least 0.9, where 1 is the maximum;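 note: activators score as hits since higher reporter transcript over DMSO is fitted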); settings: HepG2 Attagene TRANS GR reporter, mRNA transcription
Method in brief: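 Fluorescent capillary-electrophoresis quantitation of reporter mRNA is the readout, taken 24 h after dosing human HepG2 cells carrying transiently transfected GAL4-UAS reporter units activated by chimeric NR-GAL4 fusions; activity scored as induction over DMSO.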

[2] = molecular target: Bile acid receptor (Homo sapiens) (UniProt Q96RI1); assay: ATG_FXR_TRANS: Attagene TRANS-FACTORIAL HepG2 Assay for Farnesoid X Receptor (FXR) (AID 2282979; active = hit-call score of the fitted dose curve at least 0.9, where 1 is the maximum;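 note: hits raise reporter mRNA above DMSO so AC50 marks FXR activation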); settings: HepG2 Attagene TRANS FXR-GAL4 reporter transcription
Method in brief: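 Chimeric FXR-GAL4 activity in transiently transfected human HepG2 liver cells is scored as induction of reporter mRNA after 24 h of dosing. Detection uses RT-PCR with fluorescent labelling and capillary electrophoresis, with DMSO serving as baseline.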

[3] = ATG_M_06_TRANS: Attagene TRANS-FACTORIAL HepG2 Assay for M06 Transcription Factor (Internal Marker) (AID 2282983; active = hit-call score of the fitted dose curve at least 0.9, where 1 is the maximum); settings: HepG2 Attagene TRANS M06 internal marker reporter
Method in brief: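 Human liver HepG2 cells bearing transiently transfected chimeric NR-GAL4 reporter units were treated with chemicals for 24 h. Total RNA was reverse-transcribed, reporter sequences amplified and labelled, then quantified by capillary electrophoresis. Activity was fitted upward relative to DMSO.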

[4] = ATG_M_32_TRANS: Attagene TRANS-FACTORIAL HepG2 Assay for M32 Transcription Factor (Internal Marker) (AID 2282984; active = hit-call score of the fitted dose curve at least 0.9, where 1 is the maximum); settings: HepG2 Attagene TRANS M32 internal marker reporter
Method in brief: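 After 24 h dosing of transfected HepG2 cells, total RNA was reverse-transcribed, reporter sequences PCR-amplified, 6-FAM labelled by primer extension and HpaI-digested before capillary electrophoresis. Signal increase over DMSO was fitted.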

[5] = molecular target: Nuclear receptor subfamily 4 group A member 2 (Homo sapiens) (UniProt P43354); assay: ATG_NURR1_TRANS: Attagene TRANS-FACTORIAL HepG2 Assay for human Nuclear Receptor Related Protein 1 (NURR1) (AID 2282985; active = hit-call score of the fitted dose curve at least 0.9, where 1 is the maximum); settings: HepG2 Attagene TRANS reporter, mRNA readout
Method in brief: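 Chimeric NR-Gal4 fusion activity measured in HepG2 after 24 h treatment. Reporter transcripts detected by RT-PCR and capillary electrophoresis fluorescence; positive-direction curve fitting against DMSO.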

[6] = molecular target: Transcriptional activator Myb (Homo sapiens) (UniProt P10242); assay: ATG_Myb_CIS: Attagene CIS-FACTORIAL HepG2 Assay for human Myeloblastosis (Myb) Proto-Oncogene Transcription Factor (AID 2282986); settings: HepG2 Attagene CIS-FACTORIAL Myb reporter transcription; actives raise or lower the signal
Method in brief: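 Reporter transcript levels, quantified by fluorescent RT-PCR and capillary electrophoresis, serve as the read-out. Transfected HepG2 cells carrying cis-promoter reporter units are dosed for 24 hours, and curves are fitted bidirectionally against DMSO controls.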

[7] = molecular target: Nuclear respiratory factor 1 (Homo sapiens) (UniProt Q16656); assay: ATG_NRF1_CIS: Attagene CIS-FACTORIAL HepG2 Assay for human Nuclear Respiratory Factor 1 (NRF1) Orphan Gene (AID 2282987); settings: HepG2 NRF1 cis-element reporter, Attagene multiplex; actives raise or lower the signal
Method in brief: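 Multiplexed cis-reporter assay, HepG2 cells, 24 h treatment. Total RNA → oligo(dT) RT → PCR with reporter-specific primers → 6-FAM primer extension → HpaI cut → CE. Bidirectional fit vs DMSO.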

[8] = ATG_NFI_CIS: Attagene CIS-FACTORIAL HepG2 Assay for human Nuclear Factor I (NFI) (AID 2282989); settings: HepG2 cis-regulatory reporter, NFI response element transcription; actives raise or lower the signal
Method in brief: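 Multiplexed cis-reporter system in human HepG2 cells reports native TF activity as reporter mRNA induction 24 h post-dose. Fragments labelled with 6-FAM, HpaI-digested and resolved by capillary electrophoresis; activity fitted both directions versus DMSO.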

[9] = molecular target: Myc proto-oncogene protein (Homo sapiens) (UniProt P01106); assay: ATG_Myc_CIS: Attagene CIS-FACTORIAL HepG2 Assay for human Myelocytomatosis (Myc) Proto-Oncogene Transcription Factor (AID 2282990); settings: HepG2, Attagene cis-reporter transcription factor activity; actives raise or lower the signal
Method in brief: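 DMSO-normalised, bidirectionally fitted reporter mRNA signal. HepG2 cells transfected with cis reporter constructs, treated 24 h; transcripts detected by RT-PCR, 6-FAM primer extension and CE.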

[10] = ATG_NF_kB_CIS: Attagene CIS-FACTORIAL HepG2 Assay for human Nuclear Factor Kappa B (NF-kB) (AID 2282991); settings: HepG2 Attagene cis-factorial NF-kB reporter mRNA; actives raise or lower the signal
Method in brief: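 Transient MRTU transfection of human HepG2 liver cells → 24 h chemical exposure → total RNA, oligo(dT) RT → PCR, 6-FAM primer extension, HpaI digest 2 h 37 C → CE fragment analysis. Bidirectional fitting, DMSO negative control.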

[11] = ATG_NRF2_ARE_CIS: Attagene CIS-FACTORIAL HepG2 Assay for human Nuclear Factor Erythroid 2 Related Factor 2 (NFR2) response to Antioxidant Response Elements (ARE) (AID 2282992); settings: HepG2 Attagene ARE/NRF2 reporter, transcription factor activity; actives raise or lower the signal
Method in brief: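 Endogenous transcription factor activity read out as reporter transcript levels (RT-PCR plus capillary electrophoresis, fluorescence) in transiently transfected HepG2 cells. Measured at 24 h after dosing; gain or loss of signal fitted versus DMSO.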

[12] = ATG_Oct_MLP_CIS: Attagene CIS-FACTORIAL HepG2 Assay for human Octamer-Binding Transcription Factor (Oct) (AID 2282993); settings: HepG2 Attagene cis-factorial Oct reporter, mRNA; actives raise or lower the signal
Method in brief: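 After 24 h compound exposure, transfected HepG2 cells were lysed for total RNA; reporter-specific cDNA was PCR-amplified, fluorescently labelled and sized by capillary electrophoresis. Bidirectional curve fitting used DMSO as baseline.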

[13] = molecular target: Cellular tumor antigen p53 (Homo sapiens) (UniProt P04637); assay: ATG_p53_CIS: Attagene CIS-FACTORIAL HepG2 Assay for human p53 Transcription Factor (AID 2282994); settings: HepG2 p53 cis-element reporter, Attagene mRNA; actives raise or lower the signal
Method in brief: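 Endogenous p53 activity read in transiently transfected HepG2 from a cis-element-driven reporter transcript after 24 h exposure. RNA reverse-transcribed, PCR-amplified, fluorescently labelled and sized by capillary electrophoresis; gain or loss fitted against DMSO baseline.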

[14] = BSK_3C_TissueFactor: BioMAP Diversity Plus: 3C Assay for Tissue Factor Biomarker Activity (AID 2282997); settings: BioMAP 3C HUVEC, tissue factor biomarker readout; actives raise or lower the signal
Method in brief: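 Cells used were primary human umbilical vein endothelial cells. They were dosed with chemical, and after 24 h Tissue Factor was quantified by ELISA. Curves were fitted bidirectionally with DMSO as baseline.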

[15] = BSK_3C_uPAR: BioMAP Diversity Plus: 3C Assay for Urokinase-type plasminogen activator receptor (uPAR) Biomarker Activity (AID 2282998); settings: BioMAP 3C HUVEC, uPAR biomarker ELISA; actives raise or lower the signal
Method in brief: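 Values derive from bidirectional curve fitting relative to DMSO, which served as baseline of activity. uPAR was measured by ELISA in human umbilical vein endothelial primary cultures 24 h after compound addition.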

[16] = molecular target: Oxysterols receptor LXR-alpha (Homo sapiens) (UniProt Q13133); assay: ATG_LXRa_TRANS: Attagene TRANS-FACTORIAL HepG2 Assay for human Liver X Receptor alpha (LXRa) (AID 2282980; active = hit-call score of the fitted dose curve at least 0.9, where 1 is the maximum); settings: HepG2 Attagene TRANS reporter, LXRa transactivation
Method in brief: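 Transient HepG2 transfectants, 24 h dosing, RT-PCR/CE mRNA reporter quantitation; gain-of-signal vs DMSO.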

[17] = molecular target: Oxysterols receptor LXR-beta (Homo sapiens) (UniProt P55055); assay: ATG_LXRb_TRANS: Attagene TRANS-FACTORIAL HepG2 Assay for human Liver X Receptor beta (LXRb) (AID 2282981; active = hit-call score of the fitted dose curve at least 0.9, where 1 is the maximum); settings: HepG2 Attagene TRANS GAL4-LXRb reporter, mRNA
Method in brief: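 Measures induction of a Gal4-driven reporter transcript in HepG2 cells expressing an exogenous LXRb-Gal4 fusion. Cells are exposed to compound for 24 h before RNA isolation and RT-PCR with capillary electrophoresis detection.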

[18] = molecular target: Hepatocyte nuclear factor 4-alpha (Homo sapiens) (UniProt P41235); assay: ATG_HNF4a_TRANS: Attagene TRANS-FACTORIAL HepG2 Assay for human Hepatocyte Nuclear Factor 4 alpha (HNF4a) (AID 2282982; active = hit-call score of the fitted dose curve at least 0.9, where 1 is the maximum); settings: HepG2 HNF4a transactivation reporter, mRNA readout
Method in brief: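 In this trans-factorial format, a chimeric HNF4a-GAL4 fusion drives a GAL4-UAS reporter in transfected HepG2 liver cells. After 24 h treatment, reporter mRNA induction is measured by RT-PCR with capillary electrophoresis, relative to DMSO.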

Measured: AC50

Sequence of Myc proto-oncogene protein (Homo sapiens) (P01106 whole entry, looked up): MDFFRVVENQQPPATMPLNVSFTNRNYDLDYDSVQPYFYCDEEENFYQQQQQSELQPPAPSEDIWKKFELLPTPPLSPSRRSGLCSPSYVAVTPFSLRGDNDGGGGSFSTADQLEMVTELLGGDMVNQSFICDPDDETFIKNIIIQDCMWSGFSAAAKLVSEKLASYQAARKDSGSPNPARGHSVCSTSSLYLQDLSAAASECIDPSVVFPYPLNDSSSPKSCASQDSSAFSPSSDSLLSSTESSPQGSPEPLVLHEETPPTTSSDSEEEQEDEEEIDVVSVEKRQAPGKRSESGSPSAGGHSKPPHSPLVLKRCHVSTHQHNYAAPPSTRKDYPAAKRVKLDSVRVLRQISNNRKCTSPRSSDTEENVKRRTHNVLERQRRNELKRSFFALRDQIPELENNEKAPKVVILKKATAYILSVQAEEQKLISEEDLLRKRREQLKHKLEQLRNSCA
Sequence of Nuclear receptor subfamily 4 group A member 2 (Homo sapiens) (P43354 whole entry, looked up, the tested form may be a part): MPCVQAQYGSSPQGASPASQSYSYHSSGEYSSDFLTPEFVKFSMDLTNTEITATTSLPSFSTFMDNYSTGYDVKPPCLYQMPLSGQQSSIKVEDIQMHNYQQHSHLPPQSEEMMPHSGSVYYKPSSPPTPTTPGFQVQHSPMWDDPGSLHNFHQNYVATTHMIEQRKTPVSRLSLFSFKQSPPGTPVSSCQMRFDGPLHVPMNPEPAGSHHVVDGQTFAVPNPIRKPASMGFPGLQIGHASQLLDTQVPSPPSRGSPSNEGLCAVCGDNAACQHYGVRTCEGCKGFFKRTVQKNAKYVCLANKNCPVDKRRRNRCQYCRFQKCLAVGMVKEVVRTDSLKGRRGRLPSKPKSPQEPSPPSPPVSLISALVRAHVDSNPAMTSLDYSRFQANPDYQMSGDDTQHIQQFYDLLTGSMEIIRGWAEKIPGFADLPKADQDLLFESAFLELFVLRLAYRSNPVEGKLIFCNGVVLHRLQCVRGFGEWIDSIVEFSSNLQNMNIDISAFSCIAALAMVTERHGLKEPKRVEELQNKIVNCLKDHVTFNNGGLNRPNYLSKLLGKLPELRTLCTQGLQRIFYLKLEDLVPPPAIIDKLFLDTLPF
Sequence of Oxysterols receptor LXR-beta (Homo sapiens) (P55055 whole entry, looked up, the tested form may be a part): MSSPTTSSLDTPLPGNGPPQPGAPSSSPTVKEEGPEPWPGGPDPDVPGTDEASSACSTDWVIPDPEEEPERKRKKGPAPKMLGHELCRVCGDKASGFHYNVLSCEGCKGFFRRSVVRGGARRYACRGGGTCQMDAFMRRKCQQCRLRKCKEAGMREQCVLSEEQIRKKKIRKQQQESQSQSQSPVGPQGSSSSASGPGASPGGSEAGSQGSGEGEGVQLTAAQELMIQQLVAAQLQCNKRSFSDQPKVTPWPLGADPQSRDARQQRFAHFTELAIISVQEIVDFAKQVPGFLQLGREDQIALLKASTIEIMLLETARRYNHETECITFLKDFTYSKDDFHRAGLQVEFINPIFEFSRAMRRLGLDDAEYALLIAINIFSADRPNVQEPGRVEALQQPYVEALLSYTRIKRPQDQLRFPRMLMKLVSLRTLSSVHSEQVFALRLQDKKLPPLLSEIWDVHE
Sequence of Nuclear respiratory factor 1 (Homo sapiens) (Q16656 whole entry, looked up): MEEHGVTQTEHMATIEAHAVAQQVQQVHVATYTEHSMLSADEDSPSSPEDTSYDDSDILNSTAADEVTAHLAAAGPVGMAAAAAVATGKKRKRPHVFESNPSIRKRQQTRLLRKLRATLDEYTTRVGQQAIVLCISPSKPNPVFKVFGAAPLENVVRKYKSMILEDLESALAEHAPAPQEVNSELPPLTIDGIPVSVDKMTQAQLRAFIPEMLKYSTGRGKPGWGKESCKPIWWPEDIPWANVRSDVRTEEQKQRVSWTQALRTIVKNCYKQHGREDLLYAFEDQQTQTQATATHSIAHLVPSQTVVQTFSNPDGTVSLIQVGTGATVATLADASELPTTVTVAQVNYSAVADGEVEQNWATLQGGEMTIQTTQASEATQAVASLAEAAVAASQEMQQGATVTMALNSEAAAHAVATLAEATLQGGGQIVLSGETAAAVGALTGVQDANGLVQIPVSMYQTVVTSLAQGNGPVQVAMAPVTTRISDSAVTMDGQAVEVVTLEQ
Sequence of Transcriptional activator Myb (Homo sapiens) (P10242 whole entry, looked up): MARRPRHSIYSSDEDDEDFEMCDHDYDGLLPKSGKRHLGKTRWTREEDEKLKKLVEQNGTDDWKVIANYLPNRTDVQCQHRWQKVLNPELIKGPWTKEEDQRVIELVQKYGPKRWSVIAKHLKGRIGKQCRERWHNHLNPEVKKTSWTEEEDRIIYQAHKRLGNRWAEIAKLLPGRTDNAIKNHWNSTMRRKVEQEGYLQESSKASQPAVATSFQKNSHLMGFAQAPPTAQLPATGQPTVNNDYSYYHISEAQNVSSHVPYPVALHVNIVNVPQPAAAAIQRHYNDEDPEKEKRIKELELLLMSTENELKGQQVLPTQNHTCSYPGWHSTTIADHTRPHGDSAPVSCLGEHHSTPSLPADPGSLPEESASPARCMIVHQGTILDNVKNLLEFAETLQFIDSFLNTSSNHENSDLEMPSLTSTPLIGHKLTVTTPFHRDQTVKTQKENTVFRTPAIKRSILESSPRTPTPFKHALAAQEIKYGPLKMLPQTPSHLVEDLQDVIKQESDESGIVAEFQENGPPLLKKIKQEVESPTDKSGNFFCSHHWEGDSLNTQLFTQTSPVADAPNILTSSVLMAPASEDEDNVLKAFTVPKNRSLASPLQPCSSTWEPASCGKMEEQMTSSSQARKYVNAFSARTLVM
Sequence of Glucocorticoid receptor (Homo sapiens) (P04150 whole entry, looked up, the tested form may be a part): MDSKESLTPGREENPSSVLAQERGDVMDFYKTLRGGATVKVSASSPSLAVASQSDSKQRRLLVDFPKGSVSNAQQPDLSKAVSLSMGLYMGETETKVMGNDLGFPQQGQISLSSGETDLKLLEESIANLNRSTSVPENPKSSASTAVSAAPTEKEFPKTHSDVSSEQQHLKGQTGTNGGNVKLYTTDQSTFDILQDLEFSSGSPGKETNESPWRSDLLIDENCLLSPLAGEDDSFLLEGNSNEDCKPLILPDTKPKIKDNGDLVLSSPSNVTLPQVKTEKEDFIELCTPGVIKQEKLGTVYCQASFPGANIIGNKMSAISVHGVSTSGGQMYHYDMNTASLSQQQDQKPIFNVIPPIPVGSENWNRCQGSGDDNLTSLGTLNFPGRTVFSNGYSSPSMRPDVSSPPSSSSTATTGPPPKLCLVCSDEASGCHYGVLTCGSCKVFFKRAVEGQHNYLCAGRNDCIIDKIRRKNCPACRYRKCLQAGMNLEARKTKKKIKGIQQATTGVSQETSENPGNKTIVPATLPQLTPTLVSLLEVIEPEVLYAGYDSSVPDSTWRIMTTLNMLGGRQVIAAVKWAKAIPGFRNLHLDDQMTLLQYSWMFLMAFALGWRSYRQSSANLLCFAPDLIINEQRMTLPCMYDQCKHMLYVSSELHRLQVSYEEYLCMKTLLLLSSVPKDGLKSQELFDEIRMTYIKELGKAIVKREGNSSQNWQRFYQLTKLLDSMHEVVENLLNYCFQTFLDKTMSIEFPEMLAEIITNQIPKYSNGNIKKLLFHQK
Sequence of Bile acid receptor (Homo sapiens) (Q96RI1 whole entry, looked up, the tested form may be a part): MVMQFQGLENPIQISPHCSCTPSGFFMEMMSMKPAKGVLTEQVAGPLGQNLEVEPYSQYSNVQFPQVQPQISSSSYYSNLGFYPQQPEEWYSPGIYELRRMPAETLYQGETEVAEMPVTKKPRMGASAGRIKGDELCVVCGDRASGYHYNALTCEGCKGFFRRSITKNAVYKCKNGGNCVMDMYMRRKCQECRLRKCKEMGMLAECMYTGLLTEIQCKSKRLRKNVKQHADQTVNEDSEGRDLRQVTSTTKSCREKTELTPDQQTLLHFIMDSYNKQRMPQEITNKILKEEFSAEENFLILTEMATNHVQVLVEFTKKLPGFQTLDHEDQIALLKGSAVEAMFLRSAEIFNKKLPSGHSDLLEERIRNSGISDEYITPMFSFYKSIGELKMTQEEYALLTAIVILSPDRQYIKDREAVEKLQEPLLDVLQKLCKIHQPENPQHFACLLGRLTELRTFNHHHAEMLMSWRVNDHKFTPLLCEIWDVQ
Sequence of Hepatocyte nuclear factor 4-alpha (Homo sapiens) (P41235 whole entry, looked up, the tested form may be a part): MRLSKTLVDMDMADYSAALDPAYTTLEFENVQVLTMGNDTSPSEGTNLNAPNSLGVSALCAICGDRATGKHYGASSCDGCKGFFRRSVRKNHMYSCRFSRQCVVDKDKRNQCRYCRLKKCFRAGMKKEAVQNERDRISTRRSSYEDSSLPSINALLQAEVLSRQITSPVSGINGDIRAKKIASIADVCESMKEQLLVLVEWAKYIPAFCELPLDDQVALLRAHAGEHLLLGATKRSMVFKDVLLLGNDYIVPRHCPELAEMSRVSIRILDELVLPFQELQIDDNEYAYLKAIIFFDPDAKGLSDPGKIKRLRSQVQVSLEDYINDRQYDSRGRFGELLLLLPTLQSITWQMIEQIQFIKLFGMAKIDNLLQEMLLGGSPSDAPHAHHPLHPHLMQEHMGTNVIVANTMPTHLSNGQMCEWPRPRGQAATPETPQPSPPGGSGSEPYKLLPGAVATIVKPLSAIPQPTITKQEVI
Sequence of Cellular tumor antigen p53 (Homo sapiens) (P04637 whole entry, looked up): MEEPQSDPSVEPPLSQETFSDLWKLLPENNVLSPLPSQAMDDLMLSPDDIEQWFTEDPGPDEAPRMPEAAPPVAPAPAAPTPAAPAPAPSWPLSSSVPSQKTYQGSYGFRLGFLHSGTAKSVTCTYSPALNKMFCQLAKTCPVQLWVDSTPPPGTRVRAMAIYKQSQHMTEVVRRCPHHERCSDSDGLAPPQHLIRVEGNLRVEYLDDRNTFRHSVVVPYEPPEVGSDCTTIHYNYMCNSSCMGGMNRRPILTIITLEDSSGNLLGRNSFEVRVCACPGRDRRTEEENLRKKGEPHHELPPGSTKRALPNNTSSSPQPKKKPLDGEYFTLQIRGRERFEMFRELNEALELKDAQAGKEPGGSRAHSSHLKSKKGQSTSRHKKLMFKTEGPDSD

CCOP(=S)(OCC)Oc1nc(Cl)c(Cl)cc1Cl
active: [8] 69.6 µM | [11] 33.4 µM | [12] 117 µM | [15] 33.5 µM
not listed: [16] | [17] | [18]
inactive: all other assays above

C[C@]12CCC(=O)C[C@@H]1CC[C@@H]1[C@@H]2CC[C@]2(C)[C@@H](O)CC[C@@H]12
active: [10] 57.9 µM | [11] 61.4 µM and 57.3 µM | [12] 86.1 µM | [13] 51.4 µM | [15] 18.6 µM
inactive: [1] | [16] | [17] | [3] | [4] | [6] | [9] | [10] | [11] | [12] | [13] | [14]

Cl/C=C\C[N+]12CN3CN(CN(C3)C1)C2
inactive: [2] | [17] | [4] | [5] | [6] | [8] | [9] | [12]
active: [10] 53.6 µM | [11] 160 µM | [13] 173 µM

Nc1ccc(N=Nc2ccc(-c3ccc(N=Nc4c(S(=O)(=O)O)cc5cc(S(=O)(=O)O)c(N=Nc6ccccc6)c(O)c5c4N)cc3)cc2)c(N)c1
inactive: [16] | [17] | [3] | [5] | [6] | [9] | [10] | [11] | [12]

CCN1CCC2(CC1)COc1cc3c(cc12)N(C(=O)c1ccc(-c2ccc(-c4nnc(C)o4)cc2C)cc1)CC3
active: [17] 1.01 µM | [11] 5.17 µM | [14] 13.2 µM | [15] 9.27 µM
not listed: [1] | [3] | [5] | [13] | [18]
inactive: all other assays above

CNC
not listed: [2] | [3] | [11] | [14] | [15] | [16] | [18]
inactive: all other assays above

COP(=S)(OC)Oc1ccc(Sc2ccc(OP(=S)(OC)OC)cc2)cc1
active: [11] 3.58 µM | [15] 20 µM
not listed: [1] | [2] | [8] | [10] | [13] | [18]
inactive: all other assays above

[O-][Cl+2]([O-])O
not listed: [1] | [2] | [7] | [14] | [15]
inactive: all other assays above

ClC1=C(Cl)[C@]2(Cl)[C@H]3[C@H]([C@H]4C=C[C@H]3C4)[C@@]1(Cl)C2(Cl)Cl
active: [14] 2.35 µM | [15] 3.97 µM
not listed: [2] | [10] | [16] | [17] | [18]
inactive: all other assays above

N#Cc1ccccn1
not listed: [1] | [2] | [11] | [14] | [15]
inactive: all other assays above

CNC(=O)O/N=C/C(C)(C)S(C)=O (stereo not given)
active: [11] 55.1 µM
inactive: [1] | [17] | [3] | [6] | [7] | [8] | [9] | [10] | [12]

CC1(C)CCC(Cc2ccc(Cl)cc2)C1(O)Cn1cncn1 (stereo not given)
active: [11] 33.4 µM
not listed: [1] | [13] | [14] | [15] | [18]
inactive: all other assays above

O=C(O)C(F)(F)C(F)(F)C(F)(F)C(F)(F)C(F)(F)C(F)(F)F
not listed: [1] | [7] | [11] | [13] | [16] | [18]
inactive: all other assays above

O=CC=O
inactive: [1] | [18] | [3] | [6] | [7] | [8] | [9] | [11] | [12]

O=C(O)C(Cl)(Cl)Cl
not listed: [1] | [2] | [7] | [8] | [10]
inactive: all other assays above

CCC(C)c1cccc(C(C)CC)c1O (stereo not given)
active: [16] 14.3 µM | [5] 33.4 µM | [11] 18 µM
not listed: [1] | [7] | [14] | [15] | [18]
inactive: all other assays above

Clc1nc(Cl)nc(Cl)n1
not listed: [2] | [14] | [15] | [16] | [17]
inactive: all other assays above
